Screen size: about 350,000 compounds; about 7,000 (2%) were called active. The sample holds actives, similar compounds and a random draw of the others, so the mix is not that of the screen. Unmarked numbers belong to inactive results. Cut-off read from the data, not from the text of the source: active = activation above about 40%; inconclusive = no clear call, values can overlap the other calls; inactive = below that.

The record followed here is PubChem BioAssay AID602393 (Broad Institute, 2012).

This assay is described as follows: raisers of Bmi1 knock-in reporter signal – mouse ES cells, Bmi1 luciferase knock-in, single point, esBAF inhibitor project, primary screen (AID 602393).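 Note: 0% = median of the plate's neutral control wells and 100% = double that signal; a rise in the Bmi1 reporter signal indicates esBAF inhibition.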 Particulars: 24 h, at 12.5 µM, active compounds read high, 100% = twice the neutral-well signal.
Turning to `CNC[C@H]1Oc2cc(-c3ccc(C(=O)N(C)C)cc3)ccc2S(=O)(=O)N([C@@H](C)CO)C[C@@H]1C`, the reporter increase is 0.467%.
In the case of `Cc1ccc(S(=O)(=O)Nc2ccc3c(c2)C(=O)N([C@H](C)CO)C[C@@H](C)[C@H](CN(C)C(=O)Nc2ccc(C(F)(F)F)cc2)OCCCC[C@H](C)O3)cc1` it was -0.527%.
In the case of `O=C(N/N=C/c1cccc(Br)c1)c1ccc(N2CCCC2=O)cc1` it was 7.79%.
In the case of `CCC(=O)Nc1ccc2c(c1)C(=O)N(C)C[C@H](OC)[C@H](C)CN(C(=O)C1CCC1)[C@@H](C)CO2` it was -5.69%.
For the compound `COc1ccc(-c2noc(CCC(=O)N3CCN(c4cccc(C)c4)CC3)n2)cc1`, the reporter increase is -6.31%.
`O=C(CN1CCCCCC1)Nc1ccc(Br)cc1[N+](=O)[O-]`: the reporter increase is -0.566%.
On to `O=C(c1cccnc1)N1C[C@@H]2[C@H](c3ccccc31)[C@@H](CO)N2C(=O)Nc1ccc(F)cc1`, for which the reporter increase is 1.17%.
In the case of `COc1ccc(S(=O)(=O)N2CC[C@@H]3[C@@H](CO)Nc4ccc(C#Cc5cccnc5)cc4[C@@H]32)cc1` it was 7.74%.
In the case of `CS(=O)(=O)Nc1ccc2c(c1)[C@@H]1C[C@H](CC(=O)NCc3ccccn3)O[C@@H](CO)[C@@H]1O2` it was 0.762%.
The same measure for `Cc1csc(NC(=O)Nc2ccccc2[N+](=O)[O-])n1`: 60.4% (active); for `CNC[C@H]1OCCCC[C@@H](C)Oc2ccc(NC(=O)Cc3ccccc3)cc2C(=O)N([C@H](C)CO)C[C@@H]1C`: -1.06%; for `COc1ccc(NC(=O)Nc2ccc3c(c2)[C@H]2C[C@H](CC(=O)NC4CCCC4)O[C@H](CO)[C@H]2O3)cc1`: 2.4%.
As to `COc1cccc(OC)c1OCCN1CCN(C(=O)c2ccco2)CC1`, the reporter increase is -3.54%.
`C[C@H](CO)N1C[C@H](C)[C@@H](CN(C)S(=O)(=O)c2ccc(F)cc2)OCCCC[C@H](C)Oc2ccc(NC(=O)CCCN(C)C)cc2C1=O`: the reporter increase is -3.29%.
`CC(C)c1ccc(NC(=O)Cn2ncc3ccccc32)cc1`: the reporter increase is 61.7% (active).
For the compound `O=C(C[C@@H]1C=C[C@H](NC(=O)C2CCOCC2)[C@H](CO)O1)NCc1ccncc1`, the reporter increase is 5.38%.
Take `COc1ccccc1-c1cnc2c(c1)C(=O)N([C@H](C)CO)C[C@H](C)[C@H](CN(C)C(=O)CN(C)C)O2`: the reporter increase was -4.34%.
On to `O=C(CN1C(=O)COc2ccc(Cl)cc21)Nc1ccc(N2CCOCC2)cc1`, for which the reporter increase is -1.03%.
As to `Cn1cnc(CCNC(=O)C[C@@H]2CC[C@@H]3[C@H](COC[C@@H](O)CN3C(=O)Nc3ccccc3)O2)c1`, the reporter increase was -3.44%.
As for `CCOC(=O)c1[nH]c2ccc(C)cc2c1N=C(C)N(C)C`, the reporter increase is 1.77%.
On to `C[C@@H]1CN([C@@H](C)CO)S(=O)(=O)c2ccc(C#CC3CCCC3)cc2O[C@H]1CN(C)S(C)(=O)=O`, for which the reporter increase is 20.1%.
In the case of `COc1ccc(C2CC(c3ccc([N+](=O)[O-])cc3)=NN2C(C)=O)cc1` (configuration not stated) it was 71.3% (active).
In the case of `O=C(OCC(O)C(O)COC(=O)c1ccccc1)c1ccccc1` (configuration not stated), the reporter increase is -4.1%.
In the case of `Cc1noc(C)c1NC(=O)Nc1ccc2c(c1)C(=O)N([C@@H](C)CO)C[C@H](C)[C@@H](CN(C)C(=O)C1CCCCC1)OCCCC[C@@H](C)O2`, the reporter increase was 3.6%.
For `CCC1([N+](=O)[O-])COC(c2ccc(C)cc2)OC1` (configuration not stated), the reporter increase is -1.7%.
Regarding `COc1ccc(C(=O)COC(=O)C(O)c2ccccc2)c(OC)c1` (configuration not stated), the reporter increase was 67.1% (active).
On to `COCCCNc1ccn2nc(-c3ccc(CC(C)C)cc3)cc2n1`, for which the reporter increase is 24.7%.
Regarding `CCOc1cccc2cc(C(=O)OCC(=O)Nc3c(C)cccc3CC)c(=O)oc12`, the reporter increase was 50.3% (active).
As to `O=C(NCC(=O)N1CCN(c2ccccc2F)CC1)c1cccs1`, the reporter increase is 28.1%.
In the case of `COc1ccc(S(=O)(=O)Nc2ccc3c(c2)C(=O)N([C@@H](C)CO)C[C@@H](C)[C@H](CN(C)C(=O)Nc2ccc(C(F)(F)F)cc2)OCCCC[C@@H](C)O3)cc1` it was 7.49%.
The same measure for `COc1ccc(/C(N)=N/OC(=O)CCCc2ccccc2)cc1`: 22.2%; for `O=C(NCc1ccccn1)Nc1ccc(Cl)cc1`: 21.5%.
The same measure for `CCN(CC)S(=O)(=O)c1ccc(-c2cn3ccc(C)cc3n2)cc1`: 42.3% (active).
Take `Cc1ccccc1C(=O)Nc1ccccc1Sc1ccccc1`: the reporter increase is -8.84%.
Regarding `COc1cc(-c2noc(C3CCCN(S(=O)(=O)c4cccc(Cl)c4)C3)n2)cc(OC)c1OC` (configuration not stated), the reporter increase is 0.345%.
On to `CNC[C@H]1Oc2cc(C#CC(C)(C)O)ccc2S(=O)(=O)N([C@@H](C)CO)C[C@@H]1C`, for which the reporter increase is -0.555%.
Regarding `COc1cccc(OCc2cc(C(=O)N3CCN(C(=O)c4ccco4)CC3)no2)c1`, the reporter increase is 70.2% (active).
With `O=C(Cc1ccccc1)N1C[C@@H]2[C@H](c3ccccc31)[C@@H](CO)N2C(=O)Nc1ccc(F)cc1`, the reporter increase was -2.51%.
For `O=C(Nc1cccc(F)c1)NC1CCCCCCC1`, the reporter increase is 59.1% (active).
In the case of `Cc1noc(C)c1NC(=O)N(C)C[C@@H]1OCCCC[C@H](C)Oc2ccc(NC(=O)CCC(F)(F)F)cc2C(=O)N([C@@H](C)CO)C[C@@H]1C` it was -15%.
In the case of `COc1ccccc1-c1cc2nc(NCc3cccc(Cl)c3)ccn2n1` it was -5.22%.
Consider `CS(=O)(=O)Nc1ccc(C2=NN(S(C)(=O)=O)C(c3cccs3)C2)cc1` (configuration not stated), for which the reporter increase is 58.2% (active).
The same measure for `O=C(C1CCCC1)N1[C@H](CO)[C@H]2c3ccccc3N(S(=O)(=O)c3ccccc3)C[C@H]21`: -4.06%; for `Cn1c(=NC(=O)c2ccco2)sc2cccc(F)c21`: 29%.
Turning to `COc1ccccc1/C=N/Nc1nc(C)c(C(C)=O)s1`, the reporter increase was 43.3% (active).
On to `C[C@@H]1CN([C@H](C)CO)C(=O)c2cc(NC(=O)Cc3ccccc3)ccc2O[C@@H](C)CCCCO[C@H]1CN(C)C(=O)Cc1ccccc1`, for which the reporter increase is 4.79%.
As to `C[C@H]1CN([C@@H](C)CO)C(=O)c2cccc(NS(=O)(=O)c3ccc(F)cc3)c2O[C@@H]1CN(C)CC1CC1`, the reporter increase is -4.49%.
On to `CO[C@@H]1CN(C)C(=O)c2cc(NC(=O)C3CCCC3)ccc2OC[C@@H](C)N(Cc2ccc(F)cc2)C[C@H]1C`, for which the reporter increase is 8.36%.
In the case of `COCc1cccc(-c2csc(C(O)c3ccc(F)cc3)n2)c1` (configuration not stated) it was 49.8% (active); in that of `Cc1ccc(Cc2c(-c3ccco3)nc3ccc(Cl)cn23)cc1`, -7.76%; in that of `COc1ccc(C(=O)NC(C)CCc2ccccc2)c(OC)c1` (configuration not stated), -1.75%.
In the case of `CN(C)CC(=O)Nc1ccc2c(c1)[C@@H]1C[C@H](CC(=O)NCC3CC3)O[C@@H](CO)[C@@H]1O2` it was 5.49%.
